Several values for one entry are separate records, joined by “and”; a condition that tells them apart may be missing. Equal entries are not always repeated. Where a structure was tested more than once in an assay, its records may differ in their call. Activity calls are given as the source filed them. Unless noted, calls come from the whole dose curve; as a rule, active = well fitted curve in the direction sought with a large enough effect in the repeat runs; inconclusive = weak or mixed curves; inactive = no such curve, though single readings can be large; an effect the other way counts as inactive or inconclusive.

Assay [1] in a line: qHTS assay to identify small molecule antagonists of the glucocorticoid receptor (GR) signaling pathway - cell viability counter screen (AID 720693). Note: nearly all actives have a fitted effect of over 55% in size. Note: potency is the fitted concentration of half-maximal effect. Background: Quantitative high-throughput screening tests each substance at several concentrations.
The nature of assay [2]: qHTS assay for identifying genotoxic compounds that show differential cytotoxicity against isogenic chicken DT40 cell lines with known DNA damage response pathways - wild type cell line (AID 743012). Note: nearly all actives have a fitted effect of over 60% in size. Note: potency is the fitted concentration of half-maximal effect. In a few lines: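 First, wild type DT40 cells were plated at 300 per well and equilibrated about 0.5 h at 37 C/5% CO2. Next, compounds in DMSO were added and exposure lasted 40 h. Finally, CellTiter-Glo was added for 30 min at room temperature and luminescence recorded.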

Assay [3] in a line: qHTS assay for identifying genotoxic compounds that show differential cytotoxicity against isogenic chicken DT40 cell lines with known DNA damage response pathways - Rev3 mutant cell line (AID 743014). Note: nearly all actives have a fitted effect of over 55% in size. Note: potency is the fitted concentration of half-maximal effect.
The nature of assay [4]: qHTS assay for identifying genotoxic compounds that show differential cytotoxicity against isogenic chicken DT40 cell lines with known DNA damage response pathways - Rad54/Ku70 mutant cell line (AID 743015). Note: nearly all actives have a fitted effect of over 60% in size. Note: potency is the fitted concentration of half-maximal effect.
Assay [5] in a line: qHTS assay to identify small molecule antagonists of the androgen receptor (AR) signaling pathway - cell viability counter screen (AID 743033; note: nearly all actives have a fitted effect of over 45% in size).
A short description of assay [6]: qHTS assay to identify small molecule antagonists of the androgen receptor (AR) signaling pathway using the MDA cell line - cell viability counter screen (AID 743041; note: nearly all actives have a fitted effect of over 45% in size; note: potency is the fitted concentration of half-maximal effect). In a few lines: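 MDA-kb2 AR-luc human breast carcinoma cells (MMTV-luciferase, AR/GR responsive) were treated with compounds plus R1881 agonist for 16 h at 37 °C. Viability was read as CellTiter-Fluor fluorescence in the same wells as the reporter assay.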

A short description of assay [7]: qHTS assay to identify small molecule antagonists of the thyroid receptor (TR) signaling pathway - cell viability counter screen (AID 743064). Note: nearly all actives have a fitted effect of over 50% in size. Note: potency is the fitted concentration of half-maximal effect. Put shortly: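 GH3.TRE-Luc rat pituitary cells dosed after 4 hr plating, co-stimulated with T3 at 1 nM final, incubated 23.5 h at 37 C. Viability measured in the same wells by CellTiter-Fluor fluorescence after 30 min further at 37 C.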

The nature of assay [8]: qHTS assay to identify small molecule antagonists of the thyroid receptor (TR) signaling pathway (AID 743065). Note: nearly all actives have a fitted effect of over 55% in size. Note: potency is the fitted concentration of half-maximal effect. In a few lines:
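GH3.TRE-Luc rat pituitary cells carrying two TR response elements driving luciferase were plated for 4 h, given compound plus 1 nM T3 (final), and incubated 23.5 h at 37 C. ONE-Glo luminescence measured reporter inhibition; CellTiter-Fluor fluorescence tracked cytotoxicity.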

Assay [9] relates to thyroid hormone receptor (rat, GH3 cells). Put plainly: qHTS assay to identify small molecule agonists of the thyroid receptor (TR) signaling pathway (AID 743066; calls by dose curve).
For assay [10], the target named is Estrogen receptor (Homo sapiens) (UniProt P03372). Put plainly: qHTS assay to identify small molecule antagonists of the estrogen receptor alpha (ER-alpha) signaling pathway (AID 743069; active = well fitted curve in the direction sought with a large enough effect in the signal ratio in the repeat runs, not every such curve was filed as active; inconclusive = weak or mixed curves, or effect the other way; inactive = no such curve, though single readings can be large or run the other way; the % refers to the signal ratio; note: potency is the fitted concentration of half-maximal effect). Put shortly: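 HEK293 cells stably carrying an ER-alpha-UAS-bla beta-lactamase reporter were pre-cultured overnight in 2% charcoal-stripped FBS medium. Test compounds in DMSO were added together with 17beta-estradiol for 18 hr at 37C. Read-out was fluorescence after 2 hr with LiveBLAzer B/G FRET substrate at room temperature.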

Assay [11] is described as follows: qHTS assay to identify small molecule antagonists of the estrogen receptor alpha (ER-alpha) signaling pathway - cell viability counter screen (AID 743074; calls by dose curve; note: nearly all actives have a fitted effect of over 45% in size).
The target in assay [12] is Estrogen receptor (Homo sapiens) (UniProt P03372). Put plainly: qHTS assay to identify small molecule agonists of the estrogen receptor alpha (ER-alpha) signaling pathway (AID 743075; calls by dose curve; note: potency is the fitted concentration of half-maximal effect).
Assay [13] shares this target. The assay can be described thus: qHTS assay to identify small molecule agonists of the estrogen receptor alpha (ER-alpha) signaling pathway using the BG1 cell line (AID 743079). Note: nearly all actives have a fitted effect of over 20% in size. Note: potency is the fitted concentration of half-maximal effect.
Assay [14] in a line: qHTS assay to identify small molecule antagonists of the estrogen receptor alpha (ER-alpha) signaling pathway using the BG1 cell line (AID 743080; calls by dose curve;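 note: BG1 cells stimulated with 17beta-estradiol alongside compound; series mostly up to about 70 µM; nearly all actives have a fitted effect of over 25% in size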). In a few lines: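 Luciferase inhibition measured with ONE-Glo after 30 min at RT in BG1Luc4E2 cells given test compounds and 17beta-estradiol for 21.5 h at 37 C; CellTiter-Fluor viability read in the same wells beforehand.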
Assay [15] can be described thus: qHTS assay to identify small molecule antagonists of the estrogen receptor alpha (ER-alpha) signaling pathway using the BG1 cell line - cell viability counter screen (AID 743081).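 Note: compound given together with 17beta-estradiol as the ER stimulus; series mostly up to about 70 µM; nearly all actives have a fitted effect of over 45% in size.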
Assay [16] has as its target Aromatase (Homo sapiens) (UniProt P11511). Put plainly: qHTS assay to identify aromatase inhibitors (AID 743083). Note: nearly all actives have a fitted effect of over 55% in size. Note: potency is the fitted concentration of half-maximal effect.
Assay [17] has as its target Androgen receptor (Homo sapiens) (UniProt P10275). Put plainly: qHTS assay to identify small molecule agonists of the androgen receptor (AR) signaling pathway using the MDA cell line (AID 743040; note: nearly all actives have a fitted effect of over 20% in size). In a few lines: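 MDA-kb2 breast carcinoma cells stably carrying an MMTV-driven luciferase reporter (AR- and GR-responsive) were seeded and held 5 h at 37C, 0% CO2, then exposed to compounds in DMSO for 16 h. Luminescence was read 30 min after ONE-Glo addition.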

Assay [18] shares this target. The assay can be described thus: qHTS assay to identify small molecule antagonists of the androgen receptor (AR) signaling pathway using the MDA cell line (AID 743042; note: nearly all actives have a fitted effect of over 55% in size; note: potency is the fitted concentration of half-maximal effect). In a few lines: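 MDA-kb2 cells (human breast carcinoma, stably carrying an MMTV-luciferase reporter responsive to AR and GR) were plated at 3,000 cells/well and preincubated 5 hr at 37C, then given compound plus R1881 agonist for 16 h. ONE-Glo luminescence was read.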

Assay [19] has the same target. The assay can be described thus: qHTS assay to identify small molecule antagonists of the androgen receptor (AR) signaling pathway (AID 743035; active = well fitted inhibition curve with a large enough effect in the signal ratio in the repeat runs, not every such curve was filed as active; inconclusive = weak or mixed curves, or effect the other way; inactive = no such curve, though single readings can be large or run the other way; the % refers to the signal ratio). Put shortly:
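Beta-lactamase FRET read (2 h RT incubation with LiveBLAzer B/G) following 16 h of compound plus R1881 treatment of AR-UAS-bla HEK293 cells, which had been pre-incubated 4 h at 37C.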

Assay [20] has the same target. Put plainly: qHTS assay to identify small molecule agonists of the androgen receptor (AR) signaling pathway (AID 743036; active = well fitted activation curve with a large enough effect in the signal ratio in the repeat runs, with a control signal flat, not every such curve was filed as active; inconclusive = weak or mixed curves, or effect the other way; inactive = no such curve, though single readings can be large or run the other way; the % refers to the signal ratio). Put shortly:
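AR-UAS-bla HEK293 cells, plated 4 h before dosing, were treated with compound for 16 h at 37C. beta-Lactamase reporter read after 2 h with LiveBLAzer B/G FRET substrate at room temperature.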

Chain of Androgen receptor (Homo sapiens) (P10275 whole entry, looked up): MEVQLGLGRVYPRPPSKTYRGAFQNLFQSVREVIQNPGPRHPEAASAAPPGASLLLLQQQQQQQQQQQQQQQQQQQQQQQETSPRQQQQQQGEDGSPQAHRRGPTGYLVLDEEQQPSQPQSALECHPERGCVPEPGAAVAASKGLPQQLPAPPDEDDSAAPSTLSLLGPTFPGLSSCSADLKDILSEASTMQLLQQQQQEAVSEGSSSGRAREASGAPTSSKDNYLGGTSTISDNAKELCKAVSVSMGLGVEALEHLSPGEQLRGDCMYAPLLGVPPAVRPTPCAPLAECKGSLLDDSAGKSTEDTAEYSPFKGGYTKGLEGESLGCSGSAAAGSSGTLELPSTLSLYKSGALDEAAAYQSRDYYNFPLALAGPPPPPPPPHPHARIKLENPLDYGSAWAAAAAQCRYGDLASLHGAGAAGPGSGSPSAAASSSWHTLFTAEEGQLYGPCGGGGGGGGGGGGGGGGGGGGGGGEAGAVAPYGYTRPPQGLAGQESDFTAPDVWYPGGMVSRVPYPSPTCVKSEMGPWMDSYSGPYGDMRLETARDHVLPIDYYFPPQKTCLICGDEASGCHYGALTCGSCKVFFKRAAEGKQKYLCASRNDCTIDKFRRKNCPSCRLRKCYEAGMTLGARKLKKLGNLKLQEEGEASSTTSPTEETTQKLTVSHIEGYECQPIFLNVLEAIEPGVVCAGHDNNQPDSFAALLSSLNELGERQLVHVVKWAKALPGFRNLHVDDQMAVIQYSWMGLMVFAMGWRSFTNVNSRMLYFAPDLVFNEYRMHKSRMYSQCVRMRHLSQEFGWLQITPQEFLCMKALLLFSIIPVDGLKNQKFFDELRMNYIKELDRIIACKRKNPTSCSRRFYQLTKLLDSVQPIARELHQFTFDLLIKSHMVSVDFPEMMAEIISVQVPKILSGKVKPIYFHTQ
Chain of Aromatase (Homo sapiens) (P11511 whole entry, looked up): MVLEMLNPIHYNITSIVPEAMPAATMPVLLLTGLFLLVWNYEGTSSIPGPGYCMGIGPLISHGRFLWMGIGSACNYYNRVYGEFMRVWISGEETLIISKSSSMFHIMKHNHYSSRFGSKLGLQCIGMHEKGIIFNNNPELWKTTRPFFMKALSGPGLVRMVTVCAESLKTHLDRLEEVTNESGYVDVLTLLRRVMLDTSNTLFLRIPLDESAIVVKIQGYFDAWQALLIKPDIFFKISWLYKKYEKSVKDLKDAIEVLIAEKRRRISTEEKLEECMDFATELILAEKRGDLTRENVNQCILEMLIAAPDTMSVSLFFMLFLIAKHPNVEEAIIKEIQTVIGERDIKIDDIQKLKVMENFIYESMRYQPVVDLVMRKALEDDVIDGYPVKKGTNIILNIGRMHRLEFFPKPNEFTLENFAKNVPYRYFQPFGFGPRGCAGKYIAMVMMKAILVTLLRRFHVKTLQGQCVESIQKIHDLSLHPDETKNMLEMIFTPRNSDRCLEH
Chain of Estrogen receptor (Homo sapiens) (P03372 whole entry, looked up): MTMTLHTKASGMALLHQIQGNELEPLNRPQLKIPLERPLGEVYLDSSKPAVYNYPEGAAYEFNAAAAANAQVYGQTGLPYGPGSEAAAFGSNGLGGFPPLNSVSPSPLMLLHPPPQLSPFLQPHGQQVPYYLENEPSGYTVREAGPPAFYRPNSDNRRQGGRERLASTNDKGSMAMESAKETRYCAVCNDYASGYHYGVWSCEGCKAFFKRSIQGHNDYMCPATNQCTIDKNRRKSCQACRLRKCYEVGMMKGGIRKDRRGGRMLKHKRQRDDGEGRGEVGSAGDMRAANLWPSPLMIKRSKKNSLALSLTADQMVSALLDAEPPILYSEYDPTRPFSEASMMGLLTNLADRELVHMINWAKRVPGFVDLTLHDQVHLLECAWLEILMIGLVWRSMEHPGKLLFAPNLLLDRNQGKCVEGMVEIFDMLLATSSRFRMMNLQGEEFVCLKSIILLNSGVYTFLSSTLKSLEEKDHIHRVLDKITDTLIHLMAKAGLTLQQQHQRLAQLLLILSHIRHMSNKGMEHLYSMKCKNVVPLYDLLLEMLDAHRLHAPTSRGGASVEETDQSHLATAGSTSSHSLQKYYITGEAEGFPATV

Consider `CCCCCC=O`, for which the Potency entry in [1], in assay [2], in [3], in [4], in assay [5] and in [6] was “inactive” throughout. The Potency result in [7], in assay [8], in assay [9], in assay [10], in assay [11] and in assay [12] was “inactive” throughout. Further, the Potency result in assay [13], in assay [14] and in assay [15] was “inactive” each time.
On to `c1ccc2ncccc2c1`, for which the Potency result in [1], in [2], in assay [3], in [4], in assay [5] and in assay [6] was “inactive” in each case. Moreover, the Potency result in assay [7], in assay [8], in assay [9], in assay [10], in assay [12] and in [13] was “inactive” each time. Further, the Potency result in [14], in [15] and in assay [16] was “inactive” throughout.
Regarding `C=C[Si](OCCOC)(OCCOC)OCCOC`, the Potency entry in assay [1], in assay [5], in assay [6], in [7], in [8] and in [9] was “inactive” in each case. Also, the Potency result in assay [10], in assay [11], in assay [12], in assay [13], in assay [14] and in assay [15] was “inactive” in each case. Further, in assay [16], the Potency entry was “inactive”. Moreover, the Potency was 43.3 µM (active) in [2]; “inactive and 30.6 µM (active)” in assay [3]; “inactive and 30.6 µM (active)” in assay [4].
Regarding `CC(=O)O[C@]1(C(C)=O)CC[C@H]2[C@@H]3C=C(C)C4=CC(=O)CC[C@]4(C)[C@H]3CC[C@@]21C`, the Potency entry in [1], in assay [5], in assay [6], in assay [7], in assay [9] and in assay [11] was “inactive” throughout. Also, the Potency result in [12], in assay [13], in [14], in [15] and in [16] was “inactive” each time. In addition, the Potency in [2] is 11.4 µM (active) and 13.7 µM (active); in assay [3], 12.7 µM (active) and 17.2 µM (active); in assay [4], 15.4 µM (active); in [8], 27.3 µM (active).
With `O=C(O)CCCC(=O)O`, the Potency entry in assay [1], in [2], in assay [3], in assay [4], in assay [5] and in [6] was “inactive” each time. Further, the Potency entry in [7], in assay [8], in assay [9], in assay [10], in [12] and in assay [13] was “inactive” each time. Besides, the Potency result in assay [14], in assay [15] and in assay [16] was “inactive” throughout.
For `CC1(C)OC(=O)NC1=O`, the Potency entry in assay [1], in assay [2], in [3], in assay [4], in [5] and in assay [6] was “inactive” throughout. The Potency entry in assay [7], in [8], in assay [9], in assay [11], in assay [15] and in assay [16] was “inactive” throughout.
For `C=CCNCC=C`, the Potency result in [1], in assay [2], in assay [3], in assay [4], in assay [5] and in assay [6] was “inactive” each time. Further, the Potency result in assay [7], in [8], in assay [9], in [10], in assay [11] and in assay [12] was “inactive” each time. In addition, the Potency entry in [13], in assay [14], in assay [15] and in [16] was “inactive” throughout.
As to `CCC(Cc1c(I)cc(I)c(N)c1I)C(=O)O` (configuration not stated), the Potency result in [1], in assay [2], in [3], in [4], in assay [5] and in assay [6] was “inactive” throughout. For the same compound, the Potency entry in assay [7], in assay [8], in assay [9], in assay [11], in [13] and in assay [14] was “inactive” in each case. The Potency entry in [15] and in assay [16] was “inactive” in each case. Besides, the Potency result is “inactive and 47.5 µM [inconclusive] (active)” in [10]; 8.11 µM [inconclusive] (active) and 5.32 µM [activator] (active) in [12].
Consider `O=Cc1ccccc1C=O`, for which the Potency in [1] was 23.9 µM (active) and 4.36 µM (active); in assay [2], 7.5 µM (active) and 2.73 µM (active); in assay [3] it was 8.41 µM (active) and 2.17 µM (active); in assay [4], 11.9 µM (active) and 2.43 µM (active); in assay [6], 24.3 µM (active); in assay [18], 8.63 µM (active). In addition, the Potency is 10.6 µM (active) and 2.43 µM (active) in assay [7]; 9.44 µM (active) and 2.17 µM (active) in assay [8]; 23.9 µM [activator] (active) and inactive in assay [12]; 21.1 µM (active) and 30.6 µM (active) in [13]; “inactive and 8.63 µM (active)” in assay [16]. Moreover, the Potency result in assay [5], in assay [17], in assay [9], in assay [10], in assay [11] and in [15] was “inactive” each time.
With `Nc1cc([N+](=O)[O-])ccc1C(=O)O`, the Potency result in assay [1], in [2], in assay [3], in assay [4], in assay [5] and in assay [6] was “inactive” in each case. Besides, the Potency entry in [7], in assay [8], in [9], in assay [10], in [12] and in assay [14] was “inactive” throughout. For the same compound, the Potency result in assay [15] and in [16] was “inactive” throughout. The Potency entry in assay [13] is “inactive and 77 µM (active)”.
As to `c1ccc2c(c1)ccc1cc3c(ccc4ccccc43)cc12`, the Potency entry in assay [1], in assay [2], in assay [3], in assay [4], in [5] and in assay [6] was “inactive” in each case. In addition, the Potency result in assay [7], in [8], in assay [9], in assay [10], in [11] and in [13] was “inactive” in each case. Besides, the Potency entry in [15] and in assay [16] was “inactive” throughout. Further, in [12], the Potency entry is “inactive and 19.3 µM [fluorescent] (active)”.
`CCc1cccc2c3c([nH]c12)C(CC)(CC(=O)O)OCC3` (configuration not stated): the Potency entry in assay [1], in [2], in assay [3], in assay [4], in assay [5] and in assay [19] was “inactive” each time. Moreover, the Potency result in assay [17], in assay [6], in assay [18], in assay [7], in assay [8] and in assay [9] was “inactive” in each case. Besides, the Potency entry in assay [10], in assay [11], in assay [12], in assay [13], in assay [14] and in assay [15] was “inactive” in each case. In addition, in [16], the Potency result is “inactive”. Further, the outcome in assay [20] was inactive.
Take `CC1(C)C(C=C(Cl)Cl)C1C(=O)OCc1cccc(Oc2ccccc2)c1` (configuration not stated): the Potency result in [1], in [2], in [3], in assay [4], in assay [5] and in assay [19] was “inactive” throughout. The Potency result in [17], in assay [6], in assay [18], in [7], in assay [8] and in [9] was “inactive” throughout. Also, the Potency result in assay [10], in assay [11], in assay [12], in [13], in assay [14] and in assay [15] was “inactive” in each case. For the same compound, the Potency entry in [16] is “inactive”. Moreover, the outcome in [20] was inactive.

The values above are taken from PubChem BioAssay (Tox21).
